# Measured values as given in PubChem BioAssay (NCI).
# About 83,000 compounds went through this panel and 20% of them were active in at least one assay; those are over-represented in the sample as a whole.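 Each cell line was grown in a 96-well plate and treated with one concentration of compound for 48 hours. Values below 10 were considered active.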 Unmarked numbers belong to inactive results. The source made the active and inactive calls.
# System: NCI/ADR-RES ovarian
# Test: NCI-60 one-dose screen, 48 h (100 = growth as untreated, 0 = no growth, -100 = all killed)
# Details: 10 µM unless noted
# Procedure: Growth inhibition of the NCI/ADR-RES human […] tumor cell line is measured as a screen for anti-cancer activity. Cells are grown in 96 well plates and exposed to the test compound for 48 hours. Compounds are tested at a single concentration, which is 10^-5 M for most compounds. The reported endpoint is percent growth (GI% or GIPRCNT), where numbers from 0 - 100% represent growth inhibition, and numbers from -100% - 0 represent cell death. For example, a value of 40 represents 60% growth inhibition. A value of 0 means no net growth occurred over the course of the experiment. A value of -40 indicates 40% of cells at the beginning of the experiment died by the end of the experiment. A value of -100 means all cells are dead at the end of the experiment.
# NCI-60 Human Tumor Cell Lines Screen was performed using the standard one-dose NCI protocol, which is described in more detail at https://dtp.cancer.gov/discovery_development/nci-60/default.htm.
# Compounds with GIPRCNT values below 10 were considered active. Activity score was based on GIPRCNT using the following formula: […]
# Score is 0 for GIPRCNT values of 100 or above, 50 for GIPRCNT values of 0, and 100 for GIPRCNT values of -100.
row,Compound,growth
1,C#Cc1cccc(Nc2ncnc3ccc(-c4cnc(N)nc4)cc23)c1,49.8%
2,CCCCCCCCCCCCCCCC(N)c1ccccc1 (stereo not given),-31.1% (active)
3,O=C(/C=C/c1ccccc1)c1cccc(OCCCOc2cccc(C(=O)/C=C/c3ccccc3)c2)c1,96.4%
4,O=C(c1ccc(-c2nc(CSc3nc4ccccc4s3)no2)cc1)N1CCSCC1,52.7%
5,COc1ccc(C(=O)Nc2ncc(Cc3ccc(F)cc3)s2)cc1,7.08% (active)
6,COC(C(=O)[C@@H](O)[C@@H](C)O)[C@@H]1Cc2cc3cc(O[C@H]4C[C@@H](O[C@H]5C[C@@H](O)[C@H](O)C(C)O5)[C@H](O)C(C)O4)c(C)c(O)c3c(O)c2C(=O)[C@H]1O[C@H]1C[C@@H](O[C@H]2C[C@@H](O[C@H]3C[C@@H](O)[C@H](OC)C(C)O3)[C@@H](O)C(C)O2)[C@H](O)C(C)O1 (stereo not given in full),59.5%
7,CN(C)CC(=O)Nc1ccc2ncnc(Nc3ccc(Oc4cccc(C(F)(F)F)c4)c(Cl)c3)c2c1,54.3%
8,CC1=C(CCC(C)N(C)Cc2ccc(OCCCN3CCCC3)cc2)C(C)(C)CCC1 (stereo not given),63%
9,C#Cc1cccc(Nc2ncnc3ccc(-c4cncc(NS(C)(=O)=O)c4)cc23)c1,78.3%
10,Cc1ccccc1/C=C1\CN(C(=O)OC(C)(C)C)C/C(=C\c2ccccc2C)C1=O,15.7%
11,COc1cc(-c2cc(-c3ccc(N(C)C)cc3)nc(N3CCC(O)CC3)c2C#N)cc(OC)c1OC,14.9%
12,O=S(=O)(Nc1ccccc1)c1ccc(C2CC3(Cl)C(Cl)=C(Cl)C2(Cl)C3(Cl)Cl)cc1 (stereo not given),24.1%
13,O=C(Cc1ccccc1)Nc1nc(O)c(/C=C2\C(=O)C=Cc3ccccc32)s1,96.7%
14,COc1ccc2nc3ccc(OC)cc3c(SCCCN)c2c1,86.9%
15,N=C(N)c1ccc(-c2ccc(-c3cc(Cl)cc(Cl)c3)o2)o1,-38.5% (active)
16,CCOC(=O)c1cc(C(=O)c2cc(OC)c(OC)c(OC)c2)n2ccc(-c3ccncc3)cc12,99.2%
17,O=c1oc2ccccc2cc1C1=NN=C(SCc2ccccc2)SC1,105%
18,CC(O)c1cnc(/C=C2\SC(=S)N(Cc3ccccc3)C2=O)s1 (stereo not given),92.7%
19,COC1C[C@H](O[C@@H]2C[C@H](O[C@@H]3C[C@H](O[C@@H]4C(=O)c5c(cc6cc(O[C@H]7C[C@@H](O[C@H]8C[C@@H](O)[C@H](O)C(C)O8)[C@H](O)C(C)O7)c(C)c(O)c6c5O)C[C@H]4C(OC)C(=O)[C@@H](O)[C@@H](C)O)OC(C)[C@H]3O)OC(C)[C@@H]2O)OC(C)[C@@H]1O (stereo not given in full),82.4%
20,CC1(C)CC[C@]2(C(=O)O)CC[C@]3(C)C(=CC[C@@H]4[C@@]5(C)C/C(=C/O)C(=O)C(C)(C)[C@@H]5CC[C@]43C)[C@@H]2C1,38.8%

row,Compound,growth
1,COc1cc(-c2nc(SCC(C)C)nc(Nc3cccc4ccccc34)c2C#N)cc(OC)c1OC,98.8%
2,CC1(C)CC2=C3C=C[C@@H]4[C@@]5(C)CCC(=O)C(C)(C)[C@@H]5CC[C@@]4(C)[C@]3(C)CC[C@@]2(C(=O)O)CC1=O,93.5%
3,CCOC(=O)c1ccc2[nH]c(O)c(C(=Nc3ccc(N(C)C(=O)CN4CCN(C)CC4)cc3)c3ccccc3)c2c1,53.1%
4,COC(C(=O)[C@@H](O)[C@@H](C)O)[C@@H]1Cc2cc3cc(O[C@H]4C[C@@H](O[C@H]5C[C@@H](O)[C@H](O)C(C)O5)[C@H](O)C(C)O4)cc(O)c3c(O)c2C(=O)[C@H]1O[C@H]1C[C@@H](O[C@H]2C[C@@H](O[C@H]3C[C@@H](OC)[C@H](O)C(C)O3)[C@@H](O)C(C)O2)[C@H](O)C(C)O1 (stereo not given in full),97.5%
5,Cc1nnc(-n2c(O)cc(=O)n(-c3ccccc3)c2=S)nc1/C=C/c1ccc(N(C)C)cc1,44.6%
6,C#CCn1cnc2c(Nc3cccc(NC(=O)C=C)c3)ncnc21,92.5%
7,COC(=O)c1c2c(c(C)[n+]([O-])c1C)C(=O)C(NCc1ccc(Cl)cc1)=CC2=O,54.8%
8,C=C(C)[C@@H]1CC[C@]2(C(=O)OC)CC[C@]3(C)[C@H](CC[C@@H]4[C@@]5(C)C/C(=C/NC(N)=S)C(=O)C(C)(C)[C@@H]5CC[C@]43C)[C@@H]12,104%
9,CCCCCCCCn1ccc2cc(NC(=O)CN3CCN(c4nc(C)cc(Cl)n4)CC3)ccc21,93.2%
10,C/C(=N\NC(=O)c1ccccc1O)c1cccc(/C(C)=N/NC(=O)c2ccccc2O)n1,59.1%
11,O=C(c1ccccc1)C1C(=O)N2C(=S)N(c3ccccc3)C(=O)C2C1c1ccc(Cl)cc1 (stereo not given),96.4%
12,COc1ccc(-c2nc(SCC(C)C)nc(N/N=C\c3ccc(F)cc3)c2C#N)cc1,84.2%
13,N#Cc1c(-c2ccc(Cl)cc2)nc(SCC(=O)NC2=NN=C(c3ccccc3)CS2)[nH]c1=O,86.7%
14,C[C@H](NC(=O)[C@@H](C)N)[C@H](Oc1ccc2c(cnn2-c2ccc(F)cc2)c1)c1ccc2c(c1)OCCO2,57.6%
15,O=C(/C=C(/C=C/c1cccc2[nH]ccc12)OB(F)F)/C=C/c1cccc2[nH]ccc12,3.47% (active)
16,CCC(=C(c1ccc(OCCN2CCCC2)cc1)c1ccc(OCCN2CCCC2)cc1)c1ccc(Cl)cc1,10.5%
17,O=C(O)[C@@H]1c2ccccc2-c2ccccc2[C@H]1C(=O)O,95.4%
18,Cc1nc2sc(C(=O)Nc3cccc(Cl)c3C)c(N)c2cc1C(=O)c1ccccc1,4.5% (active)
19,O=C1Nc2ccccc2[C@]12CC(c1ccccc1)=NN2,44.9%
20,CCOC(=O)c1c(C)nc2c(c1N)CC(=O)N2Cc1cc(F)cc(Cl)c1,81.2%
